Among all 310,000 compounds or so, about 2,200 (0.71%) showed an effect of 50% or more. Effects have a minus sign here. The sample as a whole holds a higher share of strong results than the screen did.
Target: human ether-à-go-go-related gene (hERG) potassium channel (human, UniProt Q12809)
Test: primary screen, population patch clamp on CHO cells stably expressing hERG; higher = less effect of the substance

Sequence of human ether-à-go-go-related gene (hERG) potassium channel (Q12809 whole entry, looked up): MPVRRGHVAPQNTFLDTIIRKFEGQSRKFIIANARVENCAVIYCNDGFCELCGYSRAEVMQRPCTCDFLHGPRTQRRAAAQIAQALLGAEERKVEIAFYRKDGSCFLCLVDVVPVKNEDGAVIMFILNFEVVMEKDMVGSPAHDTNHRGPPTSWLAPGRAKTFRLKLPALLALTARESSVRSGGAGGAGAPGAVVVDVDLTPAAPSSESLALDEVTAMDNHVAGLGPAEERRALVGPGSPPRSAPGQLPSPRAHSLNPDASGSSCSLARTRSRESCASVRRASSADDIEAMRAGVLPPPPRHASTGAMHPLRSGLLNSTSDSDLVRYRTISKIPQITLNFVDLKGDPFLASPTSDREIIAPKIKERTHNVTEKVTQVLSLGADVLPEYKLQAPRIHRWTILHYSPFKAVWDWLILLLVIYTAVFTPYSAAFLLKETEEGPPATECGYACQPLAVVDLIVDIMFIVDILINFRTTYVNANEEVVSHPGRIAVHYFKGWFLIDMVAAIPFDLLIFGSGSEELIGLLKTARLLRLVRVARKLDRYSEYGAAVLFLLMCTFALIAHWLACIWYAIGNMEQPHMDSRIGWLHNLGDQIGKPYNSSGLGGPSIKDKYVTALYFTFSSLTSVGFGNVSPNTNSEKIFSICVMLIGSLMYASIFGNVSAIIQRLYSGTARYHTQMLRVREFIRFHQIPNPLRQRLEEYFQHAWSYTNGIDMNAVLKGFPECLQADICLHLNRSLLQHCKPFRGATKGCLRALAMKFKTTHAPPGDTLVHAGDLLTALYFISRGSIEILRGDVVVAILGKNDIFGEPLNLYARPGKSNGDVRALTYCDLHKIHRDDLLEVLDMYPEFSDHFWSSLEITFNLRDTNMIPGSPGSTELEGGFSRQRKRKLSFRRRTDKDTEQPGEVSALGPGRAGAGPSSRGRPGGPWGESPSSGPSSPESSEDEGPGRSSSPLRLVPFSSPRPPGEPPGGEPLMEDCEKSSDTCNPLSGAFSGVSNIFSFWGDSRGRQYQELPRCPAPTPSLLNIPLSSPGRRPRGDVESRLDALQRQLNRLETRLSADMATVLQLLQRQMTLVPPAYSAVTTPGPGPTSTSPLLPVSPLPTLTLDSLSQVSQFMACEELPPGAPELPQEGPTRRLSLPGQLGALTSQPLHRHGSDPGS

SMILES | hERG current change (%, negative = inhibition) at 1uM
CN(C)c1ccc(N=C/C=C2\N(C)c3ccccc3C2(C)C)cc1 | -84.7%
O=C(CSCc1c(F)cccc1Cl)NCC1CCCO1 (centres unmarked) | -1.83%
Cc1cccc(OCCSCc2nc3ccccc3[nH]2)c1 | 12.1%
Cc1cccn2c(=O)c3cc(C(=O)NCCCn4ccnc4)n(C)c3nc12 | 2.55%
O=C1NCCN(Cc2cccc(Oc3ccccc3)c2)C1CC(=O)N1CCCO1 (centres unmarked) | 12.1%
Cl.O=C1Cc2ccccc2Sc2cc(OCCCN3CCCCC3)ccc21 | -29.1%
CSc1ccc(CN2CCC(Oc3ccc(C(=O)N4CCCC4)cc3)CC2)cc1 | -56.4%
O=C(Nc1ccccc1)N1CCCc2ccccc21 | -28.2%
O=C(/C=C/c1ccccc1Cl)N1CCN(c2ncccn2)CC1 | 7.12%
N#Cc1cccnc1N1CCN(C(=O)c2ccco2)CC1 | 12.7%
O=C(c1ccc(C(F)(F)F)cc1)N1CCCCC1 | -4.21%
Nc1cccc(Cl)c1N1CCOCC1 | 9%
Cc1ccc2c(c1)C1CN(C)CCC1N2C(=O)c1ccccc1NS(=O)(=O)c1ccc(F)cc1 (centres unmarked) | 11.8%
C/C(=N/NC(=O)CN1CCN(Cc2ccccc2Cl)CC1)c1ccncc1 | -18.3%
COc1ccc(-n2c(-c3ccc(Br)cc3)c[n+]3c2CCCCC3)cc1.[Br-] | -24.6%
CN(CC1CCCN(CCc2ccc(Cl)cc2)C1)C(=O)C(=O)c1ccco1 (centres unmarked) | -72.5%
O=C(ON=C1CCN(c2ccc([N+](=O)[O-])cc2)CC1)c1ccccc1 | -26%
CCOC(=O)N1CCN(CC(=O)Nc2ccc(OC)cc2)CC1 | 9.1%
O=C(OCC(=O)N1CCCC1=O)c1ccc(F)c(S(=O)(=O)N2CCOCC2)c1 | -4.67%
COCCCn1c(=NC(C)=O)c(C#N)cc2c(=O)n3cccc(C)c3nc21 | -7.03%
Cn1cc([N+](=O)[O-])c(C(=O)NC2CCCCCC2)n1 | 15.5%
Cc1sc2nc(CN3CCOCC3)nc(NS(=O)(=O)c3ccc4c(c3)OCCO4)c2c1C | 13.1%
C=CCc1ccccc1OCC(O)CN1CCN(c2ccc(OC)cc2)CC1.Cl (centres unmarked) | -27.3%

SMILES | hERG current change (%, negative = inhibition) at 1uM
COc1cccc(CC2(CO)CCCN(Cc3ccc(CO)o3)C2)c1 (centres unmarked) | -1.35%
O=C(Nc1ccc2c(c1)OCO2)C1CCN(C(=O)c2ccc([N+](=O)[O-])cc2)CC1 | -74.6%
CCc1ccc(CN(C)C(=O)C2CCC(=O)N(CCc3ccc(OC)cc3)C2)nc1 (centres unmarked) | -57.9%
COc1cc(NC(=O)c2ccccc2F)c(OC)cc1NC(=O)CN1CCCCC1.Cl | 1.58%
COc1ccc(N2CCN(CC(O)COC(c3ccccc3)c3ccccc3)CC2)cc1 (centres unmarked) | -14.2%
COc1cc(Cl)c(C)cc1NC(=O)CSc1sc2c(O)cc(=O)[nH]c2c1C#N | 18.7%
Cc1oc(-c2ccc(Cl)cc2)nc1CN1CCCN(C(=O)c2ccco2)CC1 | -57.4%
O=C(Nc1ccnn1C1CCN(Cc2cccnc2)CC1)c1ccccc1Cl | -11.5%
Cc1ccccc1CC1(CO)CCCN(C(=O)c2cc(Cl)ccc2F)C1 (centres unmarked) | 14.5%
COc1ccc(-c2csc(NC(=O)CN3C(=O)NC4(CCCC4)C3=O)n2)cc1 | 1.42%
CCn1c2ccc(C)cc2c2nnc(SCCN3CCOCC3)nc21 | 4.8%
CC1CCc2c(sc(NC(=O)COC(=O)c3ccccc3NCc3ccco3)c2C#N)C1 (centres unmarked) | 12.9%
C(=C\c1ccccc1)/CSc1nnc(-c2ccncc2)n1Cc1ccco1 | -26.9%
Cc1ccc(CN2CCN(Cc3ccccn3)CC2CCO)cc1 (centres unmarked) | -5.1%
CCOC(=O)C1(CCOc2ccccc2)CCN(Cc2ccc(-n3cccn3)cc2)CC1 | -37.8%
Cc1cc(C(=O)N2CCN(c3ccc([N+](=O)[O-])cc3)CC2)co1 | -64.7%
Cc1ccc(C(=O)OCC(=O)Nc2ccc(S(N)(=O)=O)cc2)c(O)c1 | 7.79%
COc1ccc(N2CCN(C(=O)c3cc(=O)c4cc(Cl)ccc4o3)CC2)cc1 | -81.5%
CCOc1ccc(CN2CCC(Cc3ccccc3)CC2)cc1 | -76.8%
CCOCCCNC(=O)CN(Cc1ccc(Cl)cc1)S(C)(=O)=O | 8.42%
CCCN1Cc2cccc(C(=O)NCc3ccc(C)cc3)c2C1=O | -4.32%
COc1cccc(OCC(O)CN2CCN(C(c3ccccc3)c3ccccc3)CC2)c1.Cl (centres unmarked) | 3.72%
CCn1cc(C2=NC(C)CO2)c2ccccc21 (centres unmarked) | -0.637%

SMILES | hERG current change (%, negative = inhibition) at 1uM
COc1ccccc1NC(=O)c1nc[nH]c1C(=O)Nc1ccccc1OC | 22.2%
O=[N+]([O-])c1ccc(N2CCCC2)c2ncccc12 | 2.1%
CC(=O)Nc1ccc(S(=O)(=O)Nc2ccc(-c3ccc4nnc(C)n4n3)cc2)cc1 | -3.52%
O=C(CCCN1CCC(O)(c2ccc(Br)cc2)CC1)c1ccc(F)cc1 | -75.7%
Cc1c(C(=O)NCCCN2CCOCC2)sc2nc(-c3ccc(F)cc3)cn12 | -16.8%
Cc1cc(=O)n2nc(N3CCC(C(=O)NCC(C)c4ccccc4)CC3)sc2n1 (centres unmarked) | 11.7%
COc1ccc(OCC(=O)N2CCC3(CC2)CC(=O)c2ccccc2O3)cc1 | -70.2%
CCOC(=O)N1CCN(CC(=O)Nc2c(C(=O)OC)[nH]c3ccccc23)CC1 | 7.01%
O=C(CSc1nc2ccccc2c(=O)n1CCCO)NCc1ccccc1 | -4.26%
CC(=O)c1cc(C#N)c(SCc2ccc([N+](=O)[O-])cc2)nc1C | 10.4%
CCN(CC)CCN(C(=O)C1=COCCO1)c1nc2cc(C)cc(C)c2s1.Cl | -36.7%
CN1CCN(Cc2nc(N)nc(Nc3ccc4c(c3)OCCO4)n2)CC1 | 3.07%
COc1ccc(N2CCN(C(=O)c3ccccc3)CC2)c([N+](=O)[O-])c1 | -33.8%
Cn1c(=O)c2c(nc(N3CCN(c4ccc([N+](=O)[O-])cc4)CC3)n2C)n(C)c1=O | -81.7%
CCOC(=O)C1(Cc2ccccc2)CCN(Cc2cccc3nccnc23)CC1 | -10.3%
COCCNS(=O)(=O)c1ccc(C2CNC(=O)C2)cc1 (centres unmarked) | 11.3%
CCOc1ccccc1NC(=O)CSc1nc2ccccc2c(=O)n1CC1CCCO1 (centres unmarked) | -35.6%
Cl.Clc1ccc(-c2ccc(CNCc3ccccn3)o2)cc1 | -5.94%
Cc1cc(C)n2c(SC(C)C(=O)NC3(C#N)CCCCC3)nnc2n1 (centres unmarked) | 11.7%
Cc1c(C(=O)NCc2ccccc2CN2CCCC2)oc2ccc(F)cc12 | -57.4%
CC12CCC(=O)N1C(C(=O)Nc1cc(C(F)(F)F)ccc1N1CCOCC1)CS2 (centres unmarked) | 10.5%
CCc1ccc(NC(=O)Nc2cccs2)cc1 | 21.2%
C[C@@H](C(=O)NCc1c(F)cccc1Cl)N1C(=O)N2CCc3c([nH]c4ccccc34)[C@@]2(C)C1=O | 4.12%

SMILES | hERG current change (%, negative = inhibition) at 1uM
FCCCOc1ccc(/C=N/OCc2ccc(Cl)cc2Cl)cc1 | 9.53%
Cc1ccc2nc(SCC(=O)N3CCCCC3)nc(=O)n2c1 | 12.4%
CCCn1nnnc1NCc1ccc(N2CCCC2)cc1 | -1.22%
CS(=O)(=O)N1CCc2cc(C(=O)Nc3ccc(COCC(F)(F)F)cc3)ccc21 | 10.4%
CCOC(=O)CSC1=NC(=O)/C(=C/c2ccc(Br)cc2)S1 | 9.71%
CCc1ccc(NC(=O)c2nc(S(=O)(=O)Cc3ccccc3)ncc2Cl)cc1 | 20.7%
O=[N+]([O-])c1ccc(N(CC(O)CN2CCCCC2)S(=O)(=O)c2ccccc2)cc1 (centres unmarked) | -79.5%
CCCOc1ccc(CSC2=NCCN2)cc1[N+](=O)[O-] | -53.5%
COc1ccc(N(C(=O)/C=C/c2ccc(OC)c(OC)c2)C2=CC3CCC(C2)N3C)cc1.Cl (centres unmarked) | -42.8%
O=C(NCCN1CCN(C(=O)c2cccc([N+](=O)[O-])c2)CC1)C(=O)NCc1ccc(Cl)cc1 | 0.645%
CCOc1ccc(S(=O)(=O)N(CC(=O)NCc2cccnc2)c2ccc(F)cc2)cc1 | -67.2%
O=C(c1cccc(S(=O)(=O)NCc2ccccc2)c1)N1CCCCC1 | 9.32%
CCOc1ccc(S(=O)(=O)NCC(c2ccc3c(c2)OCO3)N2CCN(C)CC2)cc1 (centres unmarked) | -3.34%
CCc1cc2c(N3CCCCC3)ncnc2s1.Cl | 5.54%
Cc1[nH]c(=O)[nH]c(=O)c1S(=O)(=O)Nc1cccc([N+](=O)[O-])c1C | 11.5%
COc1ccc(C(=O)CN(C(=O)c2ccc(Cl)cc2)N2C(=O)C3CCCCC3C2=O)cc1 (centres unmarked) | 10.8%
CC(C)c1ccc(/C=C(\NC(=O)c2ccccc2)C(=O)NCCCn2ccnc2)cc1 | -63.2%
COc1ccc2nc(C)cc(NCCN3CCOCC3)c2c1 | 12.3%
CC(=O)c1ccc(-n2ccnc2)cc1 | 7.14%
CCCCCCCCCCOC(=O)Cn1c(COc2ccccc2OC)[n+](C)c2ccccc21.[Cl-] | -33.2%
CO/N=C/c1ccc(N2CCN(C(=O)c3ccc(C)cc3)CC2)c([N+](=O)[O-])c1 | -67.2%
O=C(CCc1ccccc1)Nc1cc2c3c(c1)CCC(=O)N3CCC2 | -1.85%
CCCCNC(=O)COC(=O)c1ccc(C)c(NC(=O)c2ccco2)c1 | 11.3%
